Measurements reported in PubChem BioAssay (NCATS).
Unmarked numbers belong to inactive results. Activity calls are given as the source filed them. Calls come from the whole dose curve; as a rule, active = well fitted activation curve with a large enough effect; inconclusive = small, poorly fitted or top-dose-only effect; inactive = flat fitted curve, though single readings scatter.

Assay: Cellular Toxicity (caspase-3) HepG2 (AID 654);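 for caspase-3 activation: cells exposed to compound for 16 hours before reading; 0% = DMSO alone and 100% = caspase signal from 100 µM tamoxifen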
Conditions: HepG2 caspase-3 activation, luminescence; series mostly up to 92.2 µM; caspase-3 activation: at the top concentration
From the text: NIH Chemical Genomics Center [NCGC]
NIH Molecular Libraries Screening Centers Network [MLSCN]
National Institutes of Environmental Health Sciences [NIEHS]
National Toxicology Program [NTP]
We have developed a 1536-well cell-based assay for quantitative high throughput screening (qHTS) against a number of cell lines to determine in vitro caspase 3/7 of small molecules. This particular assay uses the HepG2 cell line which is derived from human hepatocellular carcinoma.
NCGC Assay Protocol Summary:
The Caspase-Glo 3/7 assay (Promega) is a homogeneous method to measure caspase-3 and caspase-7 activities in cultured cells. The quantitation of caspase 3/7 activity is based on the cleavage of a peptide-aminoluciferin substrate. After caspase cleaves the substrate the free aminoluciferin is liberated and serves as the substrate of luciferase, which generates the light. The luminescent signal is proportional to amount of caspase 3/7 activity present.
Using the Caspase-Glo 3/7 assay, the amount of caspase 3/7 activity was measured in the HepG2 cell line with complete culture medium following compound treatment for 16 hours. The assay was performed in opaque white 1536-well plates. In the screen, tamoxifen and doxorubicin were used as positive controls. Library compounds were measured for their ability to cause the activation of caspase 3/7 in the cell line, as reflected by an increase in luminescence signal, in a concentration-dependent manner. Data were normalized to the controls for basal activity (DMSO only) and 100% stimulation (100 uM tamoxifen). AC50 values were determined from concentration-response data modeled with the standard Hill equation.
qHTS protocol for caspase 3/7 assay in HepG2 cells
[Step] [Parameter] [Value] [Description]
1. Reagent; 5 uL; 1500 HepG2 cells/well
2. Time; 5 hr; 37 °C incubation
4. Controls; 23 nL; Tamoxifen 0.23 uM to 100 uM & Doxorubicin 7.0 pM to 100 uM
5. Time; 16 hr; 37 °C incubation
6. Reagent; 5 uL; Caspase-Glo 3/7 reagent
7. Time; 20 min; Room Temperature
8. Detection; Luminescence; Viewlux plate reader
Keywords: caspase 3/7, apoptosis, HepG2 cell line, luminescence, NTPHTS, NTPHTS_NCGC, NIEHS, EPA, DSSTox, MLSMR, MLSCN, NIH Roadmap, qHTS, NCGC
Potency is the fitted concentration of half-maximal effect.

| Structure (SMILES) | caspase-3 activation [%] | Potency |
| --- | --- | --- |
| N=C(N)c1ccc(OCCCCCOc2ccc(C(=N)N)cc2)cc1 | -0.145 |  |
| Cc1ccnc2c1NC(=O)c1cccnc1N2C1CC1 | -0.0284 |  |
| COc1ccc2cc3[n+](cc2c1OC)CCc1cc2c(cc1-3)OCO2 | -0.539 |  |
| CCc1cc(C(N)=S)ccn1 | -0.835 |  |
| O=C(N[C@H](CO)[C@H](O)c1ccc([N+](=O)[O-])cc1)C(Cl)Cl | -0.202 |  |
| CC(=O)Oc1ccccc1C(=O)Nc1ncc([N+](=O)[O-])s1 | -3.25 |  |
| NC(N)=NC(N)=NCCc1ccccc1 | -0.875 |  |
| CN(C)c1ccc(C(=C2C=CC(=[N+](C)C)C=C2)c2ccc(N(C)C)cc2)cc1 |  | 31.6 µM (active) |
| NNC(=O)c1ccncc1 | -0.833 |  |
| O=C(O)c1cc(=O)[nH]c(=O)[nH]1 | -0.185 |  |
| Cc1nnc(NS(=O)(=O)c2ccc(N)cc2)s1 | 0.626 |  |
| Cc1cc(NS(=O)(=O)c2ccc(N)cc2)no1 | 0.233 |  |
| Cc1noc(NS(=O)(=O)c2ccc(N)cc2)c1C | 1.62 |  |
| CC(=O)[C@H]1CC[C@H]2[C@@H]3CCC4=CC(=O)CC[C@]4(C)[C@H]3CC[C@]12C |  | inactive |
| Cc1ncc([N+](=O)[O-])n1CCO | 0.0787 |  |
| CC1=NN(c2ccccc2)C(=O)C1 | -0.01 |  |
| C[C@]12C=CC(=O)C=C1CC[C@@H]1[C@@H]2C(=O)C[C@@]2(C)[C@H]1CC[C@]2(O)C(=O)CO | -0.172 |  |
